bovine MsrA act – activates bovine MsrA enzyme; activation, % at 10.6 µM; 360,000 compounds, 0.3% hits; purified bovine MsrA, absorbance read-out; in the data active = activation above about 7.5%;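 note: 0% = vehicle and 100% = reference activator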
proKLK7 act – activates the human kallikrein-7 zymogen; P49862; purified proKLK7, EDANS-DABCYL substrate fluorescence; 100% is mature enzyme control, 0% vehicle; activation, % at 7 µM; 370,000 compounds, 0.9% hits; AID 652039;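 active = activation above the mean of all tested compounds plus 3 SD, computed per campaign excluding outliers beyond control limits, cut at about 13% in these data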
Target sequence (P49862 whole entry, looked up): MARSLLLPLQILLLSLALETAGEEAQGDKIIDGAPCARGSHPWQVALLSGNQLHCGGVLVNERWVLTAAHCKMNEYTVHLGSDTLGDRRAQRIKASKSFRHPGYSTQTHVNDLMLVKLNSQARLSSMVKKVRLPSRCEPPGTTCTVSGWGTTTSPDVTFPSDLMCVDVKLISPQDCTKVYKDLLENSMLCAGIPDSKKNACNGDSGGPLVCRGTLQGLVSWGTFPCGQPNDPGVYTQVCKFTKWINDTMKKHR
SMARCA2 activ – SMARCA2 function activation, primary screen; MG213 cells, MMTV-luciferase reporter, dexamethasone, overnight; activation, % at 9.1 µM; 370,000 compounds, 1% hits; AID 652017; in the data active = activation above about 7.8%;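 note: 0% = vehicle wells and 100% = reference activator wells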
MsrA inh – bovine MsrA inhibition. inhibition, % at 15.5 µM. purified bovine MsrA, absorbance read-out. AID 651718. 360,000 compounds, 0.75% hits; in the data active = inhibition above about 4.5%;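 note: 0% = vehicle wells with enzyme and 100% = reference inhibitor wells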
SMARCA2 act conf – confirmation of SMARCA2 (BRM) function activators. shares compounds with SMARCA2 activ. MG213 cells, MMTV-luciferase with dexamethasone, luminescence, overnight; MG213 cells expressing E1A, Rb sequestered; DMSO wells 0%, reference activator 100%. activation, % at 9.1 µM. 3,500 compounds, 30% hits. AID 652260;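 active = activation above its plate's cutoff, the mean activation of tested wells plus 3 SD, cut at about 7.9% in these data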
VP16 Luc act – GAL4-VP16 reporter activation counter-screen; HEK293 GAL4-VP16 pG5luc reporter, luciferase luminescence; scaled: DMSO wells 0%, SAHA wells 100%; AID 686939; shares compounds with SMARCA2 activ; 3,500 compounds, 41% hits; activation, % at 9.1 µM;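 active = activation above the solvent-only control well mean plus 3 SD, averaged across control plates, cut at about 5.2% in these data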
The depositor's hits bear a star; . = no result given. Compounds with a hit are over-represented: about 2.8% of the library has one in this group of screens.

SMILES	bovine MsrA act	proKLK7 act	SMARCA2 activ	MsrA inh	SMARCA2 act conf	VP16 Luc act
CN(C)[C@@H]1CCN(c2cccc3c2S(=O)(=O)N2CC[C@H](C2)O3)C1	.	0	0	.	.	.
Nc1nc(SCc2ccccc2)c2ncn(C3OC(CO)C(O)C3O)c2n1 (stereo not given)	1	0	2	0	.	.
Cc1ccc(C(=O)CNc2ccc(Cl)cc2)cc1	-10	1	13*	0	12*	3
COC(=O)[C@H](C(C)C)N1CCc2nnn(Cc3ccccc3)c2-c2cc(F)ccc2S1(=O)=O	.	0	0	.	.	.
Cc1cc(NC(=O)CSc2nnc(-c3ccc(O)cc3)o2)no1	0	0	1	2	.	.
COc1cc(OC)c(-c2nn3c(C4CCCCC4)nnc3s2)cc1OC	-2	-29	8.3*	1	0	2
C(=NNc1nnn(Cc2ccccc2)n1)c1ccccc1	-3	-1	-3	1	.	.
O=C(CCCc1ccccc1)Nc1cccc(C(=O)O)c1	-4	0	8.2*	-1	9.1*	14*
C=CCNC(=O)c1c(Cl)cnn1-c1ccc(C)cc1	-11	-1	12*	0	6	5.4*
OC1CCN(c2c3c(nc4cc(-c5ccc(Cl)cc5)nn24)CCC3)CC1	-3	0	0	1	.	.
CCOC(=O)N1CCN(C(=O)Nc2ccccc2Cl)CC1	1	0	9.0*	0	1	2
COc1ccc(-c2cc(C(F)(F)F)n3nc(N)nc3n2)cc1	-4	.	.	.	.	.
Cc1occc1C(=O)N/N=C/c1ccc(-c2ccccc2)cc1	-4	0	7	1	.	.
N#C/C(=C\c1ccc(OC(=O)c2cccs2)cc1)c1nc2ccccc2[nH]1	-1	-9	13*	1	8.5*	6.2*
S=C1NCCN1c1ccc(Cl)cc1	.	0	-3	0	.	.
CN(Cc1ccccc1)S(=O)(=O)c1cccc(C(=O)OCc2ccc(C(F)(F)F)cc2)c1	.	0	-1	.	.	.
O=C(O)c1ccc(N/N=C/c2cc3cc4c(cc3nc2Cl)OCCO4)cc1	-9	-6	8.4*	4	8	11*
COc1ccc(Cc2c(C(C)(C)C)nc3ccc(Cl)cn23)c(C)c1	-4	-2	-3	0	.	.
Cc1cc(NC(=O)c2ccco2)ccc1NC(=O)c1ccco1	-3	-1	9.7*	-1	-1	1
COc1ccc2[nH]cc(C(C)c3ccccc3O)c2c1 (stereo not given)	.	0	-1	.	.	.
Cc1ccccc1NC(=O)Nc1nc2ccc(S(C)(=O)=O)cc2s1	-3	0	9.2*	-1	3	4
COc1ccc(-c2nc(-c3ccncc3)no2)cc1OC	-7	0	12*	1	6	8.8*
Cc1nc(-c2cnn(-c3ccccc3)c2)c2cc(C)oc2n1	-13	-1	1	0	.	.
CC(OC(=O)/C(C#N)=C/c1ccc(N(C)C)cc1)C(=O)N(C)c1ccccc1 (stereo not given)	-3	0	-2	1	.	.
CCc1ccc(NC(=O)C(=O)NCC2CCCO2)cc1 (stereo not given)	-13	-1	11*	-2	4	16*
SMILES	bovine MsrA act	proKLK7 act	SMARCA2 activ	MsrA inh	SMARCA2 act conf	VP16 Luc act
COC(=O)CCN1CCSCCS1(=O)=O	.	0	-4	0	.	.
COc1ccc(/C=N/NC(=O)c2ccn[nH]2)cc1COc1ccc(F)cc1	-16	0	8.4*	2	3	1
COc1ccc(NC2c3ccccc3C(=O)N2c2ccccn2)cc1Cl (stereo not given)	-6	0	8.2*	1	2	1
COc1ccc(/C(N)=N/OC(=O)c2ccc3c(c2)OCO3)cc1OC	-2	0	12*	0	9.7*	17*
COc1ccc(C)cc1N1CC(C(=O)Nc2cccc(C(=O)NC3CC3)c2)CC1=O (stereo not given)	-1	0	-4	2	.	.
c1ccc(CSc2nnc(NC3CCCCC3)s2)cc1	-4	-1	16*	0	6	8.6*
O=C(Oc1c(CN2CCOCC2)cc(Cl)c2cccnc12)c1ccccc1Br	-3	-1	8.7*	1	24*	-2
CCN=C1S/C(=C\c2cn(CC(=O)NCc3ccco3)c3ccccc23)C(=O)N1CC	-3	2	8.1*	1	9.9*	4
CCOC(=O)NN1C(=O)c2ccccc2NC1c1cccnc1 (stereo not given)	1	9	2	1	.	.
Cn1sccc1=O	7	0	9.4*	2	17*	2
O=C(COC(=O)C12CC3CC(CC(O)(C3)C1)C2)Nc1ccc(Br)cc1F	-1	1	9.4*	0	4	8.2*
Cc1c(C(=O)NCc2ccccc2C(F)(F)F)sc(=O)n1Cc1ccc2c(c1)OCO2	-2	0	0	-1	.	.
CCCOc1ccc(F)cc1-c1cc(C(=O)NCc2cccc(Cl)c2)[nH]n1	-4	0	-2	0	.	.
C(C#CCN1CCOCC1)#CCN1CCOCC1	-10	1	-2	1	.	.
COc1ccc(CNC(=O)CC2C[C@H](C(=O)N3CCOCC3)[C@@]3(C)c4[nH]c5ccccc5c4CCN3C2=O)cc1OC (stereo not given in full)	-2	0	-3	-1	.	.
Cc1nc(SCC(=O)c2cccs2)c2oc3ccccc3c2n1	-2	-1	8.5*	1	3	11*
CCCCCCN[C@H]1CCC2C3CC=C4C[C@@H](O)CC[C@]4(C)C3CC[C@@]21C (stereo not given in full)	1	0	11*	0	9.7*	1
O=C(Nc1nc(-c2cccc(Br)c2)cs1)Oc1ccccc1	-5	0	8.4*	0	8.0*	4
CCOc1ccc(-c2ccc(SCC(=O)NC3CCCCC3)nn2)cc1	-6	0	8.5*	0	5	8.9*
COc1ccc2c(CCNC(N)=S)c[nH]c2c1	2	1	1	0	.	.
CCC1C(=O)n2nc(-c3ccccc3)cc2N=C1C (stereo not given)	-3	-21	10*	0	12*	9.2*
N#C/C(=C(/O)COc1ccccc1)c1nc2ccccc2s1	-3	0	-2	3	.	.
COc1ccc(C(=O)CSc2nccn2C)cc1	-2	-1	11*	0	5	5
O=C1/C(=C/c2ccco2)Cc2ccccc21	-7	-1	11*	3	13*	4
CC(C)Oc1ccc(CNC(=S)N/N=C/c2ccc([N+](=O)[O-])cc2)cc1	0	-2	10*	1	-1	4
COc1ccc(OC)c(S(=O)(=O)N2CCCCC2C(=O)N2CCN(CCO)CC2)c1 (stereo not given)	.	0	-3	.	.	.
Cc1ccc(CC(=O)O/N=C(\N)c2ccccn2)cc1	2	-1	8.9*	0	9.7*	8.4*

Compound activity: PubChem BioAssay, The Scripps Research Institute Molecular Screening Center
